# According to PubChem BioAssay (NCI):
# Compounds without any hit were thinned out: in the full panel of roughly 83,000, 20% have a hit.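 Assay: single dose, 48 h. Readout: percent growth (0 = no net growth; negative = cell death). Active: <10.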 Activity calls are given as the source filed them.
# Tested on: UACC-62 melanoma
# Test: NCI-60 one-dose screen, 48 h (100 = growth as untreated, 0 = no growth, -100 = all killed)
# Details: 10 µM unless noted
row,Compound,growth
1,CCCN(CCSSCCNc1nc(N(C)O)nc(N(C)O)n1)c1nc(N(C)O)nc(N(C)O)n1,81.3% (inactive)
2,COC(=O)c1sccc1-c1cc(O)c(C(=O)Nc2ccccc2)s1,91.2% (inactive)
3,N#Cc1c(-c2ccc(Cl)cc2)nc(NN=Cc2ccc[nH]2)nc1N1CCOCC1,88% (inactive)
4,Clc1ccc(-c2nc(C(Cl)Cl)nc3cc(-c4ccccc4)nn23)cc1,79.8% (inactive)
5,C/C(=N\Nc1ccccc1)c1ccc(NC2=CC(=O)c3ccccc3C2=O)cc1,-7.92% (active)
6,COc1ccc(/C=C(/C(=O)N2CCNCC2)c2cc(OC)c(OC)c(OC)c2)cc1O,32.5% (inactive)
7,CCN(CC)CCCC(Cc1ccccc1)Nc1c2ccc(Cl)cc2nc2ccc(OC)cc12 (stereo not given),-61.2% (active)
8,Fc1ccc2[nH]cc(-c3nc(-c4c[nH]c5c(Cl)nccc45)cs3)c2c1,24% (inactive)
9,Fc1ccc(/C=C/[C@@H]2C[C@@H](F)CCO2)cc1,90.9% (inactive)
10,Cc1ccccc1N1CCN(C(=S)c2ccccc2)CC1,82.9% (inactive)
11,N#Cc1ccc(/C=C/c2cn(-c3ccccc3)nc2-c2cccc([N+](=O)[O-])c2)cc1,77% (inactive)
12,Cc1[nH]c(C(=O)Nc2ccccc2OC2CCN(CCN3CCOCC3)CC2)c(Cl)c1Cl,108% (inactive)
13,COc1ccc(C(O)c2cc3c(N)c(C(=O)Nc4cccc5ccccc45)sc3nc2C)cc1 (stereo not given),18.6% (inactive)
14,Cc1ccc(C(=O)c2ccc(CC(=O)N/N=C/c3cccc(O)c3O)n2C)cc1,39.1% (inactive)
15,CCC(C)(C)c1ccc(Nc2ccc(Nc3ccc(C(C)(C)CC)cc3)cc2)cc1,83.2% (inactive)
